# Laboratory results published in the supplement of paper PMC9446081.
# Out of some 39,000 compounds screened, about 220 (0.56%) showed activity. This excerpt belongs to a sample that is enriched for actives. A number with no mark means an inactive call.
# Test system: Escherichia coli K-12 BW25113
# Experiment: relative growth (OD600 normalised to plate interquartile mean) (fraction); higher = less growth inhibition, active = 0.2 or less
# Conditions: 50 µM; LB; incubation time: overnight (16-24 h)
# 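Note: Wild-type cells incubated without shaking, value is the mean of two biological replicates.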
row,Structure (SMILES),relative growth
1,C[C@@H]1CCCCO[C@H](CN(C)Cc2ccccc2)[C@H](C)CN([C@@H](C)CO)C(=O)c2cc(NS(=O)(=O)c3cccs3)ccc2O1,0.975
2,C[C@@H]1CN([C@H](C)CO)C(=O)c2cc(NS(=O)(=O)c3ccc(F)cc3)ccc2O[C@H]1CN(C)S(=O)(=O)c1cn(C)cn1,1.04
3,CN(Cc1ccccc1)C(=O)[C@H](Cc1ccc2ccccc2c1)NC(=O)[C@@H]1CCCN1C(=O)Nc1ccccc1[N+](=O)[O-],1.04
4,COc1cc(Cc2cnc(N)nc2N)cc(OC)c1OC,0.044 (active)
5,C[N+](C)(C)CCCCCC[N+](C)(C)C.[Br-].[Br-],0.862
6,O=C(C[C@H]1C[C@H]2c3cc(NS(=O)(=O)c4ccc(F)cc4)ccc3O[C@H]2[C@H](CO)O1)NCc1ccccn1,0.998
7,C/C=C/C1=C(C(=O)O)N2C(=O)[C@@H](NC(=O)[C@H](N)c3ccc(O)cc3)[C@H]2SC1,0.876
8,C[C@@H]1CN([C@H](C)CO)S(=O)(=O)c2ccc(C#CC3(O)CCCC3)cc2O[C@H]1CN(C)C(=O)Nc1cccc(F)c1,1
9,O=C1NCCN1c1cccnc1,1.01
10,C[C@@H]1CN([C@H](C)CO)C(=O)c2cc(NS(=O)(=O)c3ccc(F)cc3)ccc2O[C@@H](C)CCCCO[C@@H]1CN(C)Cc1ccc(C(=O)O)cc1,1
11,CCCCCCCCCCCCCCCC[N+](C)(C)Cc1ccccc1.[Cl-],0.0933 (active)
12,COc1ccccc1-c1cnc2c(c1)C(=O)N([C@@H](C)CO)C[C@@H](C)[C@H](CN(C)C(=O)c1cccnc1)O2,1.02
13,Oc1c(Br)cc(Br)c2cccnc12,0.379
14,Cc1n[nH]c(=S)n1N,0.968
15,C[C@@H]1CCCCO[C@H](CN(C)C(=O)Nc2ccccc2)[C@H](C)CN([C@@H](C)CO)C(=O)c2cc(NC(=O)c3ccccc3)ccc2O1,0.982
16,Nc1nc(=O)c2nc(Br)n([C@@H]3O[C@@H]4COP(=O)(O)O[C@H]4[C@H]3O)c2[nH]1,1.03
17,C[C@H]1CN([C@@H](C)CO)S(=O)(=O)c2ccc(C3=CCCC3)cc2O[C@@H]1CN(C)S(=O)(=O)c1ccc(F)cc1,1.02
18,Cc1noc(C)c1NC(=O)N(C)C[C@H]1OCCCC[C@@H](C)Oc2ccc(NC(=O)C3CCCCC3)cc2C(=O)N([C@@H](C)CO)C[C@H]1C,0.976
19,CNC(=O)NCc1ccc2c(c1)OCO2,1
20,Cc1noc(C)c1S(=O)(=O)Nc1cccc2c1O[C@H](CN(C)S(=O)(=O)c1cccs1)[C@H](C)CN([C@@H](C)CO)C2=O,1

row,Structure (SMILES),relative growth
1,CNC[C@@H]1Oc2cc(C#CCN(C)C)ccc2S(=O)(=O)N([C@@H](C)CO)C[C@H]1C,0.981
2,COCCNC(=O)C[C@H]1CC[C@H]2[C@@H](COC[C@@H](O)CN2C(=O)Nc2ccccc2OC)O1,0.949
3,C[C@@H]1CCCCO[C@H](CN(C)S(=O)(=O)c2ccc(F)cc2)[C@H](C)CN([C@@H](C)CO)C(=O)c2cc(NC(=O)Nc3ccc4c(c3)OCO4)ccc2O1,1
4,CN(C)C1C(O)=C(C(N)=O)C(=O)C2(O)C(O)=C3C(=O)c4c(O)ccc(Cl)c4C(O)C3CC12.Cl (stereo not given),0.0565 (active)
5,COC(=O)N/N=C/c1c[n+]([O-])c2ccccc2[n+]1[O-],0.0462 (active)
6,CO[C@@H]1CN(C)C(=O)c2cc(NS(=O)(=O)c3cn(C)cn3)ccc2OC[C@@H](C)N(Cc2cccc(F)c2)C[C@@H]1C,1.02
7,Oc1c(Cl)cc(Cl)c(Cl)c1Cc1c(O)c(Cl)cc(Cl)c1Cl,0.0546 (active)
8,CCC=C(C(=O)NC1C(=O)N2C(C(=O)OCOC(=O)C(C)(C)C)=C(COC(N)=O)CSC12)c1csc(N)n1.Cl (stereo not given),0.0724 (active)
9,C[C@@H]1CCCCO[C@H](CN(C)Cc2ccccc2)[C@@H](C)CN([C@H](C)CO)C(=O)c2cc(NC(=O)C3CCCCC3)ccc2O1,0.995
10,CN(C)[C@@H]1C(=O)[C@@H](C(N)=O)C(=O)[C@@]2(O)C(=O)[C@H]3C(=O)c4c(O)cccc4C[C@H]3C[C@@H]12,0.972
11,C[C@@H]1CN([C@H](C)CO)C(=O)c2cc(-c3cccc(C(=O)N(C)C)c3)cnc2O[C@@H]1CN(C)S(=O)(=O)c1ccccc1,0.987
12,CS(=O)(=O)NC[C@@H]1OC[C@@H]2CCN(C(=O)c3ccnnc3)C[C@@H]21,1.02
13,COc1cc(N2CCC3(CC2)CNC(=O)CO3)ncn1,0.968
14,Cc1noc(C)c1NC(=O)Nc1ccc2c(c1)C(=O)N([C@@H](C)CO)C[C@H](C)[C@@H](CN(C)S(=O)(=O)c1ccccc1)O2,0.987
15,CCCCCCCCCCCCC[N+](C)(C)Cc1ccccc1.O.[Cl-],0.0544 (active)
16,Cc1c(N)nc([C@H](CC(N)=O)NC[C@H](N)C(N)=O)nc1C(=O)N[C@H](C(=O)N[C@H](C)[C@@H](O)[C@H](C)C(=O)N[C@H](C(=O)NCCc1nc(-c2nc(C(=O)NCCCNCCCCN)cs2)cs1)[C@@H](C)O)[C@@H](O[C@@H]1O[C@@H](CO)[C@@H](O)[C@H](O)[C@@H]1O[C@@H]1O[C@H](CO)[C@@H](O)[C@H](OC(N)=O)[C@@H]1O)c1c[nH]cn1,0.0715 (active)
17,O=c1[nH]c(=O)n(C2CC(O)C(CO)O2)cc1F (stereo not given),0.0526 (active)
18,Nc1c2c(=O)[nH]c(=O)cc-2[nH]n1-c1ccccc1,0.972
19,Cc1noc(C)c1NC(=O)Nc1cccc2c1O[C@@H](CN(C)Cc1ccc(Oc3ccccc3)cc1)[C@H](C)CN([C@H](C)CO)C2=O,0.995
20,Cc1ccc2c(c1)[C@](C)(O)CCS2,1.01

row,Structure (SMILES),relative growth
1,CCN1CCN(c2cc3c(cc2F)c(=O)c(C(=O)O)cn3C2CC2)CC1,0.0449 (active)
2,Clc1ccc2sc(Sc3ccccc3)nc2c1,0.985
3,C[C@@H]1CN([C@H](C)CO)C(=O)Cc2cc(NC(=O)Nc3ccc(F)cc3)ccc2O[C@@H]1CN(C)S(C)(=O)=O,0.979
4,NC(=O)[C@@H]1C(=O)C[C@@H]2C[C@@H]3Cc4cccc(O)c4C(=O)[C@@H]3C(=O)[C@]2(O)C1=O,0.164 (active)
5,Cn1nc(-c2ccccn2)nc2c(=O)n(C)c(=O)nc1-2,0.933
6,COc1ccc(S(=O)(=O)N(C)C[C@@H]2OCCCC[C@@H](C)Oc3ccc(NC(=O)CCC(F)(F)F)cc3C(=O)N([C@H](C)CO)C[C@@H]2C)cc1,1.01
7,COc1ccc(NC(=O)N(C)C[C@@H]2OCCCC[C@@H](C)Oc3ccc(NC(=O)Nc4ccccc4)cc3C(=O)N([C@H](C)CO)C[C@@H]2C)cc1,1.01
8,CCCCC(O)c1ccccc1 (stereo not given),0.973
9,C[C@H]1CN([C@@H](C)CO)C(=O)c2cccc(NS(C)(=O)=O)c2O[C@@H]1CN(C)Cc1ccc(C(F)(F)F)cc1,1.01
10,CCCN(C)C[C@@H]1OCCCC[C@@H](C)Oc2ccc(NC(=O)Nc3ccc4c(c3)OCO4)cc2C(=O)N([C@H](C)CO)C[C@H]1C,1.03
11,CC1=C(C)C(=O)C(CCCCCCCCCC[P+](c2ccccc2)(c2ccccc2)c2ccccc2)=CC1=O,0.308
12,CC(C)NC(=O)Nc1ccc2c(c1)C(=O)N([C@H](C)CO)C[C@H](C)[C@@H](CN(C)CC1CCCCC1)OCCCC[C@@H](C)O2,0.975
13,COc1ccc(S(=O)(=O)N(C)C[C@H]2Oc3c(NS(=O)(=O)c4c(C)noc4C)cccc3C(=O)N([C@H](C)CO)C[C@H]2C)cc1,0.997
14,C[C@@H]1CN([C@@H](C)CO)C(=O)c2cc(NC(=O)Nc3ccc(C(F)(F)F)cc3)ccc2O[C@H]1CN(C)C(=O)Nc1cccc2ccccc12,1.01
15,O=C(C[C@H]1C[C@@H]2c3cc(NC(=O)C4CCOCC4)ccc3O[C@@H]2[C@@H](CO)O1)NCc1cc(F)ccc1F,0.984
16,CC(=O)N1CCN(C(=O)C(=O)NC[C@H](c2ccc(N(C)C)cc2)N2CCOCC2)CC1,0.989
17,COc1cc(N)ccn1,1.07
18,CON=C(C(=O)NC1C(=O)N2C(C(=O)O)=C(C[N+]3(C)CCCC3)CSC12)c1csc(N)n1.[Cl-] (stereo not given),0.0437 (active)
19,NC1(C(=O)O)CC1,0.988
20,CC(C)CC#Cc1ccc2c(c1)O[C@H](CN(C)C(=O)NC1CCCC1)[C@H](C)CN([C@@H](C)CO)S2(=O)=O,0.997
